Screens from PubChem.
The list is not random: actives were taken first. Their share in the collection is about 3%.
hERG WT inh = qHTS for Inhibitors of KCHN2 3.1: Wildtype qHTS; Voltage-gated inwardly rectifying potassium channel KCNH2 (Homo sapiens), Q12809; U2OS, BacMam KCNH2, thallium flux FluxOr; active compounds read low; activity change, % at 1.84 µM; 340,000 tested, 0.37% active; AID 720551, 2013;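 active = maximum activity change below -70%; inconclusive = maximum activity change between -70% and -50%; inactive = maximum activity change above -50%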; note: % is set by controls: 0 for no effect and ±100 for the full control effect
Target sequence (Q12809 whole entry, looked up): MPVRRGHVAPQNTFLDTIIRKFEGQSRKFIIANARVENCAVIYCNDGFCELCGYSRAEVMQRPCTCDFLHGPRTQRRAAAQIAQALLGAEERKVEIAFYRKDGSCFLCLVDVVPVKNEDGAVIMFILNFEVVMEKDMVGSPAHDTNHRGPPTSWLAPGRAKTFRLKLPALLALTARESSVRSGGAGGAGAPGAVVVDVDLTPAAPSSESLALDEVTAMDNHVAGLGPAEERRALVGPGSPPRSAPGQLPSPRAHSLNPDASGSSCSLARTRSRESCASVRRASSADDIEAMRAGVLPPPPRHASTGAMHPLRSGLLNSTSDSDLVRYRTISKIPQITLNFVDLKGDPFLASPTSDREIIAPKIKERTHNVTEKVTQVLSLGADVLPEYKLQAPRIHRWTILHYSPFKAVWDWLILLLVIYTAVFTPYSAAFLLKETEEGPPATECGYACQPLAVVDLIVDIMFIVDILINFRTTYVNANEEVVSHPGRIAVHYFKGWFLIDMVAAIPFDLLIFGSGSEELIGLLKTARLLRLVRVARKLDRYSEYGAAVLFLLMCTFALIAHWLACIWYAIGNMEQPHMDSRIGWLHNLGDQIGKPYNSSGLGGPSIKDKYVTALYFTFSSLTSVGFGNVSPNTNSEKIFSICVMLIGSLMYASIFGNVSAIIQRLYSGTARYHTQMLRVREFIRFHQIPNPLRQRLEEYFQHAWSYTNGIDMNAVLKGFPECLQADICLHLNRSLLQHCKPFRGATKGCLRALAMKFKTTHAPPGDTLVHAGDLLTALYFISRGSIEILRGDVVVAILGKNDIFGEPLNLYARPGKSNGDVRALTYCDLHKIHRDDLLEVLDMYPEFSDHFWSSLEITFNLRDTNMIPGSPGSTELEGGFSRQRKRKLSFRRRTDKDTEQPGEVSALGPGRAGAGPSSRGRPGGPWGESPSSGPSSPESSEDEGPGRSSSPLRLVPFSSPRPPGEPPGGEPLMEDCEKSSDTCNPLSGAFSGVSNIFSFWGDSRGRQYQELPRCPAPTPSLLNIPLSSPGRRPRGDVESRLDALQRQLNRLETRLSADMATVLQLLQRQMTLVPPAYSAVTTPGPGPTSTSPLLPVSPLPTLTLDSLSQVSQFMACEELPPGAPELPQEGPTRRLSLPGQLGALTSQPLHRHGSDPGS
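U2OS cells transduced with wild-type KCNH2 virus are loaded with FluxOr dye for 45 min, and thallium flux is measured in kinetic reads before and after stimulation buffer. Rate constants are normalized to DMSO controls.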
BCR signal inh = qHTS Assay to Find Inhibitors of Chronic Active B-Cell Receptor Signaling; 340,000 tested, 0.05% active; AID 493014, 2011; ABC-DLBCL IkBa-CBG/CBR reporter, luminescence ratio, 4 h; Potency, µM (series often up to 46.1 µM), for the others: at the highest dose activity change, negative = inhibition, hits mostly inhibitors; active = well fitted inhibition curve with a large enough effect in the signal ratio, with a control signal flat, not every such curve was filed as active; inconclusive = small, poorly fitted or top-dose-only effect, or effect the other way, or a change in a side signal; the % refers to the signal ratio;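 note: potency is the fitted concentration of half-maximal effect; plate controls were basal doxycycline-induced cells for no effect and cells given 10 µM MG132 for full effect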
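Doxycycline induced both beetle luciferases in TMD8 lymphoma cells; IKK-driven degradation limits the IkappaBalpha-fused green signal, while red luminescence normalises for cell number and nonspecific effects. Compounds tested up to 46 uM, 4 hrs.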
ClpP mod = qHTS Assay for Activators of ClpP | Potency, µM (series often up to 57.5 µM), without a hit: top-dose activity change, negative = active | ATP-dependent Clp protease proteolytic subunit (Bacillus subtilis (strain 168)), P80244 | purified B. subtilis ClpP, FRET peptide cleavage, 20 min | 340,000 tested, 1.9% active; active = well fitted falling curve with a large enough effect; inconclusive = small, poorly fitted or top-dose-only effect; inactive = no such curve, though single readings can be large or run the other way; note: potency is the fitted concentration of half-maximal effect; the source files actives as falling curves though it sought activators and does not explain the sign; nearly all actives have a fitted effect of over 65% in size
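ClpP 10 microg/mL final, pH 8 Tris/KCl buffer with BSA, glycerol, Tween-20; compound pinned in; FRET-FV substrate; RT 20 min; Ex320/Em430; ΔFRET vs ADEP 5.8 microM, DMSO, no enzyme.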
ALOX12 inh = Primary qHTS assay for inhibitors of human arachidonate 12S-lipoxygenase (ALOX12): Round 2; AID 1671190, 2021; Polyunsaturated fatty acid lipoxygenase ALOX12 (Homo sapiens), P18054; Potency, µM (highest dose often 108 µM), for inactives: at the top dose activity change, negative = inhibition, usual class: inhibitors; 580,000 tested, 1.1% active; purified 12hLO, xylenol orange hydroperoxide absorbance; active = well fitted inhibition curve with a large enough effect; inconclusive = small, poorly fitted or top-dose-only effect, or another doubt; inactive = no such curve, though single readings can be large or run the other way; note: potency is the fitted concentration of half-maximal effect; % is set by controls: 0 for no effect and ±100 for the full control effect
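Hydroperoxide product was detected by ferrous iron/xylenol orange as the 573 to 405 nm absorbance ratio. Arachidonic acid at 40 uM (final) was turned over for 30 min at room temperature by 150 nM human 12hLO, pH 7.0 Hepes buffer, after 15 min compound preincubation.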
KCNH2 3.1 block = qHTS for Inhibitors of KCHN2 3.1: Mutant qHTS. AID 720553, 2013. Potassium voltage-gated channel subfamily H member 2, brain isoform KCNH2 3.1 (human). 340,000 tested, 0.95% active. U2OS KCNH2 3.1, thallium flux FluxOr; active compounds read low. activity change, % (tested at about 1.8 µM);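 active = maximum activity change below -70%; inconclusive = maximum activity change from -70% to -50%; inactive = maximum activity change above -50%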;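 note: thallium influx rate constant from kinetic fluorescence after stimulation buffer; % is set by controls: 0 for no effect and ±100 for the full control effect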
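Measured as rate of thallium-driven FluxOr signal in transduced U2OS cells carrying the 3.1 channel, read kinetically for 2 min upon stimulation; values are rate constants scaled to DMSO control wells.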
LDHA block = qHTS assay for inhibitors of human lactate dehydrogenase; activity change, % (values are at about 110 or 230 µM); 480,000 tested, 0.15% active; purified LDHA, NADH/diaphorase-resazurin fluorescence; active compounds read low; in the data active = activity change below about -30%; inconclusive = mostly about -25% to -30%;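 note: plate controls were DMSO wells for no effect and wells without enzyme for full effect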
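LDH5 2 nM; NADH 0.06 mM, pyruvate 0.2 mM; 200 mM Tris pH 7.4, EDTA, Tween-20; 5 min RT. Detection: diaphorase 0.133 mg/mL + resazurin 37 µM, fluorescence ex540/em590 at 0 and 20 min; normalized to enzyme-free and DMSO wells.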
An asterisk follows results filed as active; ? = inconclusive; . = no result given; ! = a repeat was not active; [ ] = remark or other dose.

SMILES | hERG WT inh | BCR signal inh | ClpP mod | ALOX12 inh | KCNH2 3.1 block | LDHA block
NC(=O)CSc1nnc(-c2ccccc2Cl)n1-c1cccc(C(F)(F)F)c1 | . | . | . | 21% | . | -2
CC/C(C)=N/NC(=O)c1ccc(C(C)(C)C)cc1 | . | . | . | 51% | . | 7
CCC(C)c1ccc(NC(=S)NCCn2cc(Cl)cn2)cc1 (stereo not given) | -29 | -1% | 2% | 35µM* | -6 | -6
O=C(c1ccccc1Cl)N1CCC(c2nn(-c3ccc(Cl)cc3)c(=O)[nH]2)CC1 | . | . | . | 35µM* | . | .
COc1ccc(-c2cc(C(=O)O)c3sc(N4CCCCC4)nc3n2)cc1OC | 4 | -1% | 10µM* | ? | 6 | 12
CCCCNC(=O)c1cccc2c1CCN2C(=O)Nc1ccccc1 | . | . | . | 51% | . | .
Cc1nonc1OCCNC(=O)C1CCC(=O)N(CCN2CCOCC2)C1 (stereo not given) | . | . | . | 72% | . | .
COc1cc(OC)c(NC(=O)C(C)n2c(=O)cc(-c3ccccc3)c3c(C)nn(C)c32)cc1Cl (stereo not given) | . | . | 32µM* | -32% | . | -7
CC1Sc2ccc(C(=O)NCc3ccccn3)cc2NC1=O (stereo not given) | -8 | -1% | -1% | -23% | -2 | -10
CCOC(=O)c1oc2nc(C(C)C)c3c(c2c1N)CC(C)(C)OC3 | 5 | -2% | ? | -10% | 9 | -2
Cn1c(COc2cccc3cccnc23)nnc1SCC(=O)O | . | -7% | -14% | 7.9µM*! | 17 | 0
CN(Cc1ccc(Cl)cc1Cl)C(=O)CN1C(=O)NC2(CCCC2)C1=O | -8 | -3% | 25µM* | -9% | 3 | 1
CSc1ccc(/C=C2\N=C(c3cccs3)OC2=O)cc1 | . | . | . | ? | . | 5
CCOc1cc(/C=C(\C#N)C(=O)Nc2cccc(C(=O)O)c2)cc(Br)c1OC(=O)c1ccc(OC)cc1 | -1 | ? | . | 45µM* | -112* | -5
O=C(CN1CCN(Cc2ccc(Cl)cc2)C1=O)NCCCN1CCOCC1 | -7 | -25% | 2% | 4%[57.4 µM] | 2 | -3
CCc1ccc(NC(=O)CN2CC(CC)Sc3ccccc32)cc1 (stereo not given) | . | . | . | ? | . | 12
CCN(CC)C(=O)C1=C(C)N(Cc2ccc(OC)cc2)C(=O)C(CC(=O)NCCN2CCOCC2)C1 (stereo not given) | -4 | . | 0% | 16µM* | 14 | 6
CCOc1ccccc1C(=O)NC1CCN(c2cc(-c3cccs3)[nH]n2)C1 (stereo not given) | . | . | . | 49% | . | .
Cc1ccc(Cn2c(SCCC(C)C)nc3c2c(=O)[nH]c(=O)n3C)cc1 | . | . | . | 69% | . | 11
CCOC(=O)Cc1c(C)nc2cc(-c3ccc(C(C)(C)C)cc3)nn2c1C | . | . | 4% | -2% | . | 12
Cc1cccn2c(=O)c3cc(C#N)c(=N)n(CCCN4CCOCC4)c3nc12 | 0 | . | ? | 0% | 8 | 2
Cc1[nH]c2ccccc2c1C(=O)CN1C(=O)C(=O)N(Cc2ccco2)C1=O | -1 | 12% | 28µM* | -7% | 5 | -4
CCOC(=O)C1=C(C)OC(N)=C(C#N)C1c1cc2cc(C)ccc2nc1N1CCCCC1 (stereo not given) | 13 | ? | 28µM* | ? | -3 | 9
Cn1c(Oc2ccc(Cl)c(Cl)c2)c(C#N)c(=O)n(C)c1=O | . | . | . | ? | . | 2
COc1cc(/C=N/NC(=O)CNc2cccc(C(F)(F)F)c2)ccc1OC(=O)c1ccccc1F | . | . | . | 4% | . | -32*
SMILES | hERG WT inh | BCR signal inh | ClpP mod | ALOX12 inh | KCNH2 3.1 block | LDHA block
CCCCN(CCCC)CCNC(=O)c1cn(CC)c2ccc(S(=O)(=O)N(C)C3CCCCC3)cc2c1=O | -70* | 8% | 1% | 3% | -83* | -1
COc1ccc(S(=O)(=O)N2CCN(CC(=O)Nc3cc(Cl)ccc3Cl)CC2)cc1 | 1 | 0% | 1% | 39% | -85* | -1
CN(c1ccccc1)c1ccc(C(=N)N)cc1 | . | . | . | ? | . | 3
CC(C)(C)NC(=O)Cn1nc(C(F)(F)F)c2c1CCCC2 | 13 | ? | . | -6% | 1 | -6
Cc1[nH]n(C(N)=S)c(=O)c1N=Nc1ccc([N+](=O)[O-])cc1Cl | -2 | ? | . | 10µM* | 3 | 3
COc1ccc2c(c1)C(n1c(C)ccc1C)C(=O)N2Cc1ccc(C(F)(F)F)cc1 (stereo not given) | . | . | . | 13µM* | . | .
COc1ccc(C2(CNC(=O)/C=C\c3ccco3)CCCC2)cc1OC | 12 | -13% | 0% | 45µM* | 2 | -2
COc1ccc(/C=N/NC(=O)c2nc(Cl)c(Cl)c(N)c2Cl)cc1COc1ccccc1F | 2 | ? | 206% | 0% | -10 | 0
CN(C)c1ccc(C(N)=S)cc1 | . | . | . | 16µM* | . | 6
O=C(c1ccccc1F)N1CCC(Cc2nc(C3CCOCC3)no2)CC1 | . | . | . | -7% | . | .
CCCS(=O)(=O)Nc1ccc(N2CCCCC2)c(S(=O)(=O)Nc2ccccc2OC)c1 | -3 | 2% | 1% | 32µM* | -10 | -3
O=C(c1ccncc1)N(Cc1cccs1)C1CC1 | . | . | . | -7% | . | 0
COC(=O)c1ccc(-c2ccc(C(c3c(C)[nH][nH]c3=O)c3c(C)[nH][nH]c3=O)o2)cc1 | -9 | ? | . | 35µM* | 14 | 5
NS(=O)(=O)c1ccc(CNC(=O)c2cc(-c3cccnc3)nc3ccccc23)cc1 | 0 | 1% | -1% | -8% | -159* | -4
O=C(O)CCc1ccc(-c2ccccc2)n1CC(=O)O | -6 | 23% | 32µM* | 3% | -1 | -3
Cc1ccc(CNC(=O)c2cc(C3CC3)nc3c2c(C)nn3-c2cccc(Cl)c2C)cc1 | . | . | ? | -13% | . | -4
CC(=O)c1ccc(N2CCN(C(=O)c3cc(-c4ccc5c(c4)OCO5)nc4ccccc34)CC2)cc1 | -2 | ? | 32µM* | 0% | -10 | -10
CCCCc1c(C)nc(N2CCN(c3ccccc3F)CC2)[nH]c1=O | . | . | . | -50% | . | 1
CCN(C(=O)COC(=O)Cc1coc2cc(C)ccc12)c1c(N)n(Cc2ccccc2)c(=O)[nH]c1=O | -13 | 16% | -1% | ? | 8 | 2
CCOC(=O)C(CC)/C(C)=N/NC(=O)c1ccccc1[N+](=O)[O-] (stereo not given) | -5 | ? | -2% | 19% | 14 | -15
CC(C)(C)c1ccc(OCc2ccc(C(=O)N/N=C/c3ccc([N+](=O)[O-])cc3)o2)cc1 | -3 | -1% | 0% | 0% | -80* | -9
COC(=O)Nc1ccc(CNC(=O)c2ccccc2C(=O)c2ccccc2)cc1 | . | . | . | 11% | . | 12
